{"source": "PubChem BioAssay AID720519", "about": "(National Center for Advancing Translational Sciences (NCATS), 2013)", "note": "Inconclusive results are not listed. Unmarked numbers belong to inactive results. Active and inactive are the calls of the source. The call rests on the fitted dose curve; in most records, active means well fitted activation curve with a large enough effect; inconclusive means small, poorly fitted or top-dose-only effect; inactive means flat fitted curve, though single readings scatter. Potency means the concentration at half of the fitted maximal effect."}
{"assay": "qHTS for Inhibitors of Cell Surface uPA Generation: Confirmatory Assay for Cherry-picked Compounds; on inhibition: 0% is about no effect", "details": "cell surface uPA activity generation, qHTS confirmation; series mostly up to 115 µM; inhibition: at the top concentration", "summary_of_the_method": "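RAW 264.7 cells at 4000/well, incubated overnight, then treated with compounds. After 24 h at 37 C, viability was read by ATPlite luminescence. An increase in signal indicates blocked uPA-dependent LF entry.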", "units": {"inhibition": "%"}}
{"smiles": "O=C1NC(CCc2ccccc2)C(=O)N1Cc1ccccc1Cl", "note": "(centres undefined)", "inhibition": 5}
{"smiles": "CCN(CC)CCNC(=O)/C(=C/c1cn(CC)c2ccccc12)NC(=O)c1cc(OC)c(OC)c(OC)c1", "inhibition": 0.948}
{"smiles": "COC(=O)/C(C#N)=C/c1c(N2CCN(c3ccccc3)CC2)nc2c(C)cccn2c1=O", "inhibition": -2.02}
{"smiles": "C#CCN1C=C(C(=O)OCC)C(C)NS1(=O)=O", "note": "(centres undefined)", "inhibition": 1.26}
{"smiles": "Cc1cccc(C(=O)NCC(=O)OCC(=O)NC2CCCCCCC2)c1", "inhibition": 1.31}
{"smiles": "COc1ccccc1C(=O)NCCC(=O)NCC(c1ccc(F)cc1)N1CCOCC1", "note": "(centres undefined)", "inhibition": -2.36}
{"smiles": "Cc1ccc(C)c(NC(=O)CCN2CCN(c3ccccc3F)CC2)c1", "inhibition": -0.576}
{"smiles": "CCOc1cc(/C=C(\\C#N)C(=O)NCc2cccnc2)ccc1O", "inhibition": -2.42}
{"smiles": "Cc1ccc(NC(=O)C(C)S)cc1", "note": "(centres undefined)", "inhibition": -3.16}
{"smiles": "CCCCCOC(=O)C1=C(C)NC(=O)NC1c1ccccc1", "note": "(centres undefined)", "inhibition": 0.136}
{"smiles": "O=C(NCCc1cn2ccsc2n1)c1cccs1", "inhibition": -1.44}
{"smiles": "Cc1noc(C)c1COc1ccc(C(=O)N2CCN(S(=O)(=O)c3ccc(Cl)cc3)CC2)cc1", "inhibition": 5.71}
{"smiles": "CC(C)Cn1cnc2c(N)nc3ccccc3c21", "inhibition": 12.8}
{"smiles": "COc1ccc([C@H]2CC(=O)C=C(c3ccc(CNC(=O)OC(C)(C)C)cc3)C2)cc1", "inhibition": -2.37}
{"smiles": "O=C(Nc1ccc(Cl)cn1)C1CCCN(c2ncnc3c2nc2n3CCCCC2)C1", "note": "(centres undefined)", "inhibition": -3.69}
{"smiles": "CC1CC(C)(C)Nc2ccc(N=O)cc21", "note": "(centres undefined)", "inhibition": -3.61}
{"smiles": "Cc1ccc(Nc2nc(Cl)c(C=O)s2)cc1", "inhibition": -3.05}
{"smiles": "O=C(Nc1ccc(S(=O)(=O)N2CCOCC2)cc1)c1cc(-c2ccccc2O)n[nH]1", "inhibition": -1.36}
{"smiles": "CCC(C)Sc1nnc(NS(=O)(=O)Cc2ccccc2)s1", "note": "(centres undefined)", "inhibition": -3.03}
{"smiles": "CC(=O)Nc1sc(C)c(C)c1C(=O)OCC(=O)NC(C)c1ccccc1", "note": "(centres undefined)", "inhibition": -0.488}
{"smiles": "CCN(CC)S(=O)(=O)c1ccc(NC(=S)Nc2ccc(F)cc2)cc1", "inhibition": -2}
{"smiles": "COc1ccc(/C=N/NC(=O)COc2ccc3ccccc3c2)c(C(=O)O)c1OC", "inhibition": -2.14}
{"smiles": "CC(=O)c1cnc2nc(SCc3cccc(C)c3)nn2c1C", "inhibition": -2.2}
{"smiles": "COC(=O)CCNS(=O)(=O)c1ccc2nsnc2c1", "inhibition": -0.28}
{"smiles": "Cc1cc(C)cc(S(=O)(=O)c2cn(C)c3cc(N4CCN(C)CC4)c(F)cc3c2=O)c1", "inhibition": -2.26}
{"smiles": "CCOc1ccc(NS(=O)(=O)c2ccc(C(=O)N3CCC3)cc2)cc1", "inhibition": -1.37}
{"smiles": "COC(=O)c1ccc(N2CCN(c3ccccc3)CC2)c(NC(=O)C2CC2)c1", "inhibition": -2.04}
{"smiles": "CCN1CCN(C(c2ccccc2)c2nnnn2Cc2ccc3c(c2)OCO3)CC1", "note": "(centres undefined)", "inhibition": 2.01}
{"smiles": "Cc1ccccc1NC1c2ccccc2C(=O)N1Cc1ccco1", "note": "(centres undefined)", "inhibition": -2.23}
{"smiles": "CC(C)c1ccc(NC(=O)COc2ccc(S(=O)(=O)N3CCOCC3)cc2)cc1", "inhibition": -0.157}
{"smiles": "COc1ccc(CC(=O)Nc2nc(C)cs2)cc1OC", "inhibition": -2.97}
{"smiles": "COc1ccc(Cc2nnc(Nc3ccc(C)cc3)o2)cc1OC", "inhibition": -0.266}
{"smiles": "O=C(CCCOc1ccc(Cl)cc1Cl)NCc1ccncc1", "inhibition": -0.921}
{"smiles": "Cn1cnc([N+](=O)[O-])c1Sc1ccc(Br)cc1", "inhibition": -2.59}
{"smiles": "COC(=O)c1ccc(CN2CCCC(CNC(=O)Cc3ccc(OC)cc3)C2)cc1", "note": "(centres undefined)", "inhibition": -0.65}
{"smiles": "COc1ccc(NS(=O)(=O)c2cccc(C(=O)NCc3ccccc3CN3CCCC3)c2)cc1", "Potency": "7.36 µM (active)"}
{"smiles": "COCCOC(=O)C1=C(C)NC(=O)NC1c1cccc2ccccc12", "note": "(centres undefined)", "inhibition": 1.45}
{"smiles": "C[C@H](O)[C@@H]1C(=O)N2CCc3ccc(-c4cccc(F)c4)cc3[C@@H]2C[C@@H]1N(C)C(=O)C(C)(C)C", "inhibition": -3.53}
{"smiles": "C[C@@H](CSc1ccccc1)CN1CC[C@H](O)CCC1=O", "inhibition": -0.766}
